Source: PubChem BioAssay AID977624 (Broad Institute, 2014)
The campaign covered roughly 1,800 compounds. Fewer than 10 were called active. Roughly 44% stayed inconclusive and do not appear here.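 Rule for the calls: active = compound lowering the normal-ribosome reporter at least twice as much as the humanized-ribosome reporter, growth loss under a set limit; inconclusive = no clear call, values can overlap the other calls; inactive = the rest.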 Only a sample is shown.

experiment: growth inhibition of wild-type GFP E. coli, dose response, h34 mutant RFP, cherry-pick (AID 977624); details: E. coli wild-type GFP strain growth, fluorescence, 24 h; series mostly up to 50 µM

outcome, inactive:
COc1cccc(NC(=O)c2ccc(C(=O)c3ccccc3)o2)c1
COc1ccc(C(=O)C2CCCN(C(=O)c3noc4c3CCCC4)C2)cc1F (stereo not drawn)
COc1ccc(C(=O)N(c2ccccc2)c2nccc3ccccc23)cc1OC
COc1ccc(C2CC(=O)CCN2S(=O)(=O)c2ccc(C)cc2)cc1 (stereo not drawn)
O=C(NCc1ccc(S(=O)(=O)Nc2ccccc2Cl)s1)c1ccccc1
Cc1ccc(C)c(-c2[nH]ncc2CN2CCCC(CO)(Cc3ccccc3C)C2)c1 (stereo not drawn)
Cc1nn(-c2cccc(Cl)c2)nc1C(=O)O
CC1CCN(c2ccc3nnc(CCC(=O)Nc4cccc(F)c4)n3n2)CC1
O=C1c2ccccc2NC(c2ccc(-c3cccc([N+](=O)[O-])c3)o2)N1O (stereo not drawn)
COc1ccc(OC)c(-c2csc(NC(=O)C3COc4ccccc4O3)n2)c1 (stereo not drawn)
COc1ccc(-n2nc3cc(N)c(Br)cc3n2)cc1
CN1C(=O)c2cc(NC(=O)c3cccc(F)c3)ccc2OC[C@H]2O[C@@H](CC(=O)N3CCc4ccccc4C3)CC[C@@H]21
Brc1cc2c(cc1Br)OCCOCCOCCO2
COC(=O)CC#C[C@H](C)[C@@H](NS(=O)(=O)c1ccc([N+](=O)[O-])cc1)C(C)(C)C
Cc1cc(C(=O)NCCC2=CCCCC2)ccc1[N+](=O)[O-]
CN(C)S(=O)(=O)c1ccc(Cl)c(C(=O)OCC(=O)NC(=O)c2cccn2C)c1
COC(=O)c1cc(S(=O)(=O)NCc2ccc3c(c2)OCO3)cn1C
Cc1ccc(-c2cc(-c3ccc(C)cc3)[n+](-c3ccc(C(=O)[O-])cc3)c(-c3ccc(C)cc3)c2)cc1
CC(=O)Nc1ccc(NS(=O)(=O)c2ccc(Cl)s2)cc1
CN(c1ccc(C(=O)NCc2cccs2)cc1)S(=O)(=O)c1ccccc1
CCn1nc(C(=O)OCc2cccc(S(=O)(=O)N(C)C)c2)c2ccccc2c1=O
COc1cccc(NC(=O)CSc2nc3c(sc4ccccc43)c(=O)n2CCN(C)C)c1
O=C(CC1C(=O)NCCN1CC1CCCCC1)NCc1ccc(F)cc1F (stereo not drawn)
CC(=O)N1CCN(c2nc(-c3cccs3)nc3ccccc23)CC1
COc1ccc(NC(=O)c2sccc2-n2cccc2)cc1
O=C(Cc1ccc(NC(=O)C2CCCN(C(=O)CCc3ccccc3)C2)cc1)Nc1cccc(C(=O)N2CCCC2)c1 (stereo not drawn)
COc1ccc(Nc2nc(NCCO)nc(N3CCCC3)n2)cc1
CC(C)[C@H](NC(=O)c1ccc([N+](=O)[O-])cc1Cl)C(=O)N1CCN(C/C=C/c2ccccc2)CC1
COc1ccccc1NC(=O)CN1CCSc2ccccc21
O=C(NCc1ccccc1Cl)[C@H]1CCCN1C(=O)[C@H]1CCCN1C(=O)c1cccc2ccccc12
CC1(C(=O)Nc2ccc3c(c2)OCCO3)CSCC(=O)N1CCOc1ccccc1 (stereo not drawn)
O=S(=O)(c1cnc(Cl)c(Cl)c1)N1CCCc2ccccc21
CCOC(=O)C1(CCCc2ccccc2)CCN(C(=O)CCn2cncn2)CC1
